In ChEMBL document CHEMBL1157539, “Thousands of chemical starting points for antimalarial lead identification” (Nature, 2010):

What was measured:
Assay type in all cases: functional
[1] = system: Plasmodium falciparum; test: GSK_TCMDC: Inhibition of Plasmodium falciparum 3D7 in whole red blood cells, using parasite LDH activity as an index of growth. Test compounds present at 2uM
[2] = system: Plasmodium falciparum; test: GSK_TCMDC: Inhibition of Plasmodium falciparum Dd2 in whole red blood cells, using parasite LDH activity as an index of growth. Test compounds present at 2uM
[3] = system: HepG2; test: GSK_TCMDC: Percent inhibition of human HepG2 cell line. Test compounds present at 10uM.

## Cl.Oc1ccc2ccccc2c1CNC1CCCCCC1
[1]
  Inhibition: 83%
[2]
  Inhibition: 33%
[3]
  Inhibition: 9%

## CC[C@H](C)[C@@H](C(=O)N1CCOCC1)N1CC[C@H](NS(=O)(=O)CC(C)(C)c2ccc(Cl)cc2)C1=O
[1]
  Inhibition: 100%
[2]
  Inhibition: 95%
[3]
  Inhibition: 0%

## CC(C)COc1ccc(Cl)cc1Cc1nc(-c2nc3ccc(CN4CCN(C)CC4)cc3[nH]2)co1.Cl
[1]
  Inhibition: 100%
[2]
  Inhibition: 57%
[3]
  Inhibition: 5%

## O=C(/C=C/c1ccc(-c2nc3ccc(Cl)cc3[nH]2)cc1)NCc1cccc(F)c1
[1]
  Inhibition: 99%
[2]
  Inhibition: 68%
[3]
  Inhibition: 1%

## COc1ccc2nccc([C@@H](O)CN3CCC(NC(=O)c4ccc5nc(-n6cccc6)sc5c4)CC3)c2c1
[1]
  Inhibition: 90%
[2]
  Inhibition: 40%
[3]
  Inhibition: 26%

## COc1cc2nc(N3CCC(NC(=O)c4cccc(N(C)C)c4)CC3)nc(N)c2cc1OC.O=C(O)/C=C\C(=O)O
[1]
  Inhibition: 98%
[2]
  Inhibition: 0%
[3]
  Inhibition: 6%

## COc1ccc(NC(=O)Nc2cccc(-c3ccc(-c4nc5cc(C(F)(F)F)ccc5[nH]4)cc3)c2)cc1
[1]
  Inhibition: 100%
[2]
  Inhibition: 29%
[3]
  Inhibition: 46%

## CN1CCN(c2ccc(Nc3nccc(-c4cnn5ncccc45)n3)cc2Cl)CC1
[1]
  Inhibition: 95%
[2]
  Inhibition: 92%
[3]
  Inhibition: 65%

## CCC1(C)CC(CCNCc2ccccc2O)(c2ccccc2OC)CCO1.Cl (centres undefined)
[1]
  Inhibition: 94%
[2]
  Inhibition: 93%
[3]
  Inhibition: 10%

## CN(C)Cc1ccc(CN2CCN(CCOc3ccc(-c4ccc(Cl)cc4)cc3)CC2)o1
[1]
  Inhibition: 90%
[2]
  Inhibition: 21%
[3]
  Inhibition: 75%

## COc1ccc2nccc([C@@H](O)CN3CCC(NCc4cnc5c(c4)NC(=O)CS5)CC3)c2c1.O=C(O)C(=O)O
[1]
  Inhibition: 87%
[2]
  Inhibition: 29%
[3]
  Inhibition: 0%

## CCn1cc(C=C2Oc3c(ccc(O)c3CN3CCCCC3C)C2=O)c2ccccc21 (centres undefined)
[1]
  Inhibition: 94%
[2]
  Inhibition: 80%
[3]
  Inhibition: 0%

## CC(C)CCN1CCCN(Cc2ccc(C(=O)Nc3ccc(Cl)cc3)cc2)CC1.O=C(O)C(F)(F)F
[1]
  Inhibition: 94%
[2]
  Inhibition: 15%
[3]
  Inhibition: 46%

## CC(O)C(=O)O.CCOc1ccc2nc3cc(N)ccc3c(N)c2c1
[1]
  Inhibition: 98%
[2]
  Inhibition: 70%
[3]
  Inhibition: 8%

## CC(=O)Nc1cccc(C(=O)Nc2ccc(-c3ccc(-c4nc5cccc(C)c5[nH]4)s3)cc2)c1
[1]
  Inhibition: 93%
[2]
  Inhibition: 20%
[3]
  Inhibition: 94%

## O=C(/C=C/c1ccc(Cl)c(Cl)c1)NC1CCN(CCCNC(=O)c2cccc(Cl)c2)CC1.O=C(O)C(F)(F)F
[1]
  Inhibition: 100%
[2]
  Inhibition: 28%
[3]
  Inhibition: 36%

## COc1ccc2nccc([C@@H](O)CN3CCC(NCCOc4cccc(C(F)(F)F)c4)CC3)c2c1.O=C(O)C(=O)O
[1]
  Inhibition: 100%
[2]
  Inhibition: 74%
[3]
  Inhibition: 16%

## CC(C)CNCc1cccc(-c2ccccc2CN(C(=O)NCCc2ccccc2)C2CCN(Cc3ccccc3)CC2)c1.O=C(O)C(F)(F)F
[1]
  Inhibition: 89%
[2]
  Inhibition: 82%
[3]
  Inhibition: 42%

## COc1cc2ncnc(Nc3ccc(OCc4ccccc4Br)c(OC)c3)c2cc1OC.Cl
[1]
  Inhibition: 100%
[2]
  Inhibition: 62%
[3]
  Inhibition: 11%

## COc1ccc(OC)c(-c2ccc(=O)n(CC(=O)Nc3cccc4ccccc34)n2)c1
[1]
  Inhibition: 100%
[2]
  Inhibition: 95%
[3]
  Inhibition: 0%

## CS(=O)(=O)O.N#Cc1ccc(CNCCCCCCNCc2ccc(C#N)c3ccccc23)c2ccccc12
[1]
  Inhibition: 100%
[2]
  Inhibition: 96%
[3]
  Inhibition: 51%

## CCCNCc1ccc(-c2ccc(CN(C(=O)c3nn(-c4ccccc4)nc3C)C(C)CN(C)C)cc2)nc1.O=C(O)C(F)(F)F (centres undefined)
[1]
  Inhibition: 95%
[2]
  Inhibition: 95%
[3]
  Inhibition: 27%

## Cc1ccc(Nc2nccc(NCC(O)c3ccc(C(F)(F)F)cc3)n2)cc1 (centres undefined)
[1]
  Inhibition: 100%
[2]
  Inhibition: 100%
[3]
  Inhibition: 53%

## Br.CC1(C)NC(N)=NC(=N)N1OCCCNC(=O)c1ccc([N+](=O)[O-])cc1
[1]
  Inhibition: 92%
[2]
  Inhibition: 97%
[3]
  Inhibition: 57%

## CCOc1cccc(C(=O)Nc2cccc(CN3CCCN(Cc4cccc(O)c4)CC3)c2)c1.O=C(O)C(F)(F)F
[1]
  Inhibition: 85%
[2]
  Inhibition: 18%
[3]
  Inhibition: 17%

## O=C(Nc1ccc(-c2nc3ccccc3[nH]2)cc1)C1CCN(Cc2ccccc2)CC1
[1]
  Inhibition: 100%
[2]
  Inhibition: 82%
[3]
  Inhibition: 12%

## Br.CN1C(=O)C(=O)N(CCCCCONC(=N)N)C1=S
[1]
  Inhibition: 100%
[2]
  Inhibition: 1%
[3]
  Inhibition: 21%

## O=C(NCC1CCCCC1)c1cc(=O)c2ccccc2o1
[1]
  Inhibition: 98%
[2]
  Inhibition: 77%
[3]
  Inhibition: 0%
